The text below walks through data of PubChem BioAssay (NCI).

The structures appear in SMILES notation. This is part of a sample that, as a whole, favours compounds with a hit. Of some 83,000 tested, about 20% had one in any assay.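 Results are percent growth after 48 hours of single-concentration exposure. 100 means growth as in untreated cells, lower positive values show inhibition; negative values down to -100 show cell death.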 A number with no mark means an inactive call. Activity calls are given as the source filed them. How the source made its calls: active means growth percent below 10; inactive means the rest.

What all share (test): NCI-60 one-dose screen, 48 h (100 = growth as untreated, 0 = no growth, -100 = all killed)
Holding throughout (conditions): 10 µM unless noted

For assay [1], the system named is SK-MEL-2 melanoma.
For assay [2], the system named is EKVX NSCLC.
Assay [3] has as its system SN12C renal.
Assay [4] deals with UO-31 renal.
Assay [5] relates to TK-10 renal.
In assay [6] the test system is ACHN renal.
The subject of assay [7] is CAKI-1 renal.
For assay [8], the system named is A498 renal.
Assay [9] deals with CCRF-CEM leukemia.
Assay [10] concerns SR leukemia.
Assay [11] deals with OVCAR-8 ovarian.
For assay [12], the system named is OVCAR-5 ovarian.
The test system of assay [13] is OVCAR-4 ovarian.
For assay [14], the system named is SK-OV-3 ovarian.
Assay [15] deals with IGROV1 ovarian.
Assay [16] relates to OVCAR-3 ovarian.
The subject of assay [17] is HS 578T breast.
Assay [18] has as its system NCI/ADR-RES ovarian.
For assay [19], the system named is MOLT-4 leukemia.
Assay [20] has as its system RPMI-8226 leukemia.

`c1ccc(CCn2cccc2)nc1`: the growth is 101% in [1]; 107% in assay [2]; 102% in assay [3]; 94.3% in [4]; 99.7% in [5]; 104% in assay [6]. In addition, the growth in assay [7] was 91.1%; in assay [8], 105%; in assay [9], 105%; in [10] it was 75.2%; in [11], 102%; in [12], 103%. In addition, the growth in assay [13] was 113%; in assay [14], 107%; in assay [15] it was 121%; in assay [16], 101%; in assay [17], 120%; in assay [18] it was 105%.
In the case of `CS(=O)(=O)c1ccc(Cl)c([N+](=O)[O-])c1`, the growth was 99.8% in assay [1]; 104% in assay [2]; 107% in assay [3]; 5.92% (active) in assay [4]; 108% in [5]; 108% in assay [6]. Further, the growth is -88.3% (active) in assay [7]; 106% in assay [8]; 53.2% in assay [19]; 18.6% in [10]; 70.3% in assay [20]; 107% in assay [11]. In addition, the growth in [12] is 108%; in [13], 111%; in assay [14], 104%; in assay [15] it was 38.5%; in assay [16], 9.6% (active); in [17] it was 73.3%. Further, the growth in assay [18] was 101%.
`C=CCN(CC#N)CC=C`: the growth was 117% in [1]; 100% in assay [2]; 102% in assay [3]; 92.4% in [4]; 103% in assay [5]; 109% in [6]. Moreover, the growth is 107% in assay [7]; 112% in assay [8]; 102% in [19]; 93.2% in [10]; 100% in assay [11]; 102% in assay [12]. The growth is 116% in assay [14], 120% in [15], 121% in assay [17] and 115% in [18].
As to `O=C1CCCN1C1CCN2CCCc3cccc1c32` (centres undefined), the growth was 102% in assay [1]; 102% in [2]; 104% in assay [3]; 81.3% in assay [4]; 103% in assay [5]; 106% in assay [6]. The growth in assay [7] is 105%; in assay [8] it was 99.2%; in assay [19], 78.9%; in [10], 83.5%; in assay [11] it was 103%; in assay [12], 99.9%. Further, the growth in assay [13] is 105%; in [14], 110%; in assay [15], 98.5%; in [16], 121%; in assay [17], 112%.
On to `COc1cc(NC(=O)CSc2nc3ccc(Cl)cc3c(=O)n2-c2ccccc2)cc(OC)c1OC`, for which the growth in [1] is 99.8%; in assay [2], 76.4%; in assay [3], 94.3%; in [4], 51%; in assay [5], 120%; in [6], 92.1%. For the same compound, the growth in assay [7] is 83.3%; in [8], 46.6%; in [9] it was 70.5%; in assay [11], 93.2%; in assay [12], 96.3%; in assay [13] it was 85.7%. The growth in [14] was 101%; in assay [15], 91.5%; in assay [16] it was 97%; in assay [17] it was 81.5%; in [18] it was 90.8%.
With `COc1ccc(-c2cnnn2-c2nonc2-n2cccc2)cc1`, the growth is 54.6% in [1]; 55.6% in [2]; 43.9% in assay [3]; 44.2% in assay [4]; 63.7% in assay [5]; 48.2% in assay [6]. Further, the growth in assay [7] is 45.5%; in assay [8], -4.22% (active); in assay [9], 14.1%; in assay [20], 27.9%; in [11] it was 31.3%; in assay [12] it was 37.2%. In addition, the growth in assay [13] is 42.9%; in assay [14], -4.76% (active); in assay [15] it was 28.9%; in assay [16], -38.9% (active); in [17], -1.93% (active); in assay [18] it was 6.88% (active).
Consider `CC(C)C/C=C/C=C/C(=O)N[C@@H](CC(N)=O)C(=O)N[C@@H]1C(=O)N[C@H](c2ccc(O)cc2)C(=O)N[C@H](CCCN)C(=O)N[C@H]([C@@H](C)O)C(=O)N[C@H](c2ccc(O)cc2)C(=O)N[C@H](c2ccc(O)cc2)C(=O)N[C@H]([C@H](C)O)C(=O)N[C@H](Cc2ccccc2)C(=O)N[C@H](CCCN)C(=O)N[C@H](c2ccc(O[C@H]3O[C@@H](CO)[C@@H](O)[C@@H](O)[C@H]3O[C@@H]3O[C@H](CO)[C@H](O)[C@H](O)[C@@H]3O)cc2)C(=O)N[C@H]([C@H](C)O)C(=O)N[C@H](c2ccc(O)cc2)C(=O)NCC(=O)N[C@H](CC(C)C)C(=O)N[C@H](C)C(=O)N[C@H](c2ccc(O)c(Cl)c2)C(=O)O[C@@H]1C(N)=O`, for which the growth in assay [1] was 88.2%; in assay [2], 92.7%; in [3] it was 94.5%; in assay [4] it was 118%; in assay [5] it was 74.5%; in assay [6], 111%. The growth was 97.1% in assay [7]; 199% in assay [8]; 38.8% in assay [19]; 33.1% in assay [10]; 109% in assay [20]; 63.9% in assay [11]. The growth in [12] was 36.2%; in assay [13], 117%; in assay [14] it was 87.4%; in [15], 96.6%; in assay [16] it was 117%; in [17], 67.3%. In addition, in assay [18], the growth is 96.9%.
In the case of `O=C(O)c1ccccc1Oc1cc(-c2ccco2)nc(OCCN2CCOCC2)n1`, the growth was 100% in [1]; 113% in assay [2]; 97.3% in assay [3]; 87.6% in assay [4]; 97.4% in assay [5]; 107% in assay [6]. Further, the growth in assay [7] was 96.2%; in [8] it was 104%; in [9], 94.2%; in [20], 99.8%; in assay [11] it was 105%; in assay [12], 99.6%. The growth is 108% in [13]; 99.8% in assay [14]; 103% in [15]; 126% in assay [16]; 112% in [17]; 99.7% in assay [18].
Regarding `CCCCCCCCCCCC1=NC(C)(C)CN1C(C)C`, the growth was 60.9% in assay [1]; 57.5% in assay [2]; 61% in assay [3]; 38% in assay [4]; 81.6% in [5]; 61.6% in assay [6]. Moreover, the growth in [7] is 46.6%; in assay [8] it was 76.7%; in assay [9], 29.3%; in assay [11], 58.7%; in [12], 74.6%; in assay [13] it was 50.7%. Besides, the growth in assay [14] is 75.9%; in assay [15], 32.5%; in assay [16] it was 48.3%; in [17], 53.2%; in assay [18] it was 47.3%.
